PubChem BioAssay (Tox21)
Inconclusive results are not listed. Activity calls are given as the source filed them. Unless noted, calls come from the whole dose curve; as a rule, active = well fitted curve in the direction sought with a large enough effect in the repeat runs; inconclusive = weak or mixed curves; inactive = no such curve, though single readings can be large; an effect the other way counts as inactive or inconclusive.

How the values were obtained:
[1] = qHTS assay for small molecule agonists of the p53 signaling pathway (AID 651631; calls by dose curve; note: nearly all actives have a fitted effect of over 15% in size)
Method in brief: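 HCT-116 cells carrying a beta-lactamase reporter under p53 response elements were dosed with compound for 16 h at 37 °C. LiveBLAzer B/G FRET substrate was then added for 2 h at room temperature, and fluorescence intensity was read to detect pathway agonism.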

[2] = qHTS assay for small molecules that induce genotoxicity in human embryonic kidney cells expressing luciferase-tagged ATAD5 (AID 651632); note: nearly all actives have a fitted effect of over 15% in size
Method in brief: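 Test compounds were delivered by pin tool onto HEK293T reporter cells (2,000/well) expressing ATAD5 fused to luciferase. After 16 hr at 37C, 5% CO2, Amplite was added for 30 min at room temperature and luminescence was measured.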

[3] = qHTS assay for small molecule agonists of the p53 signaling pathway - cell viability (AID 651633; calls by dose curve;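 note: p53RE-bla HCT reporter cells with a stable beta-lactamase p53 reporter; series mostly up to about 83 µM; nearly all actives have a fitted effect of over 30% in size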)
Method in brief: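 p53RE-bla cells were treated with compound for 16 hours at 37 C. Cytotoxicity was then measured as CellTiter-Glo luminescence after 30 min at room temperature.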

[4] = qHTS assay for small molecules that induce genotoxicity in human embryonic kidney cells expressing luciferase-tagged ATAD5 - cell viability (AID 651634; calls by dose curve; note: nearly all actives have a fitted effect of over 25% in size)
Method in brief: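 Quantitative high-throughput format. HEK293T cells expressing ATAD5 fused to luciferase were plated at 2,000 cells/well and treated 15.5 hr with compound versus DMSO. Viability was determined by fluorescent live-cell protease substrate, 30 min at 37C.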

[5] = qHTS assay for small molecule disruptors of the mitochondrial membrane potential - cell viability (AID 720634; calls by dose curve;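 note: human HepG2 liver cancer cells; series mostly up to about 83 µM; nearly all actives have a fitted effect of over 20% in size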)
Method in brief: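 Same-well counter-screen: following the MMP dye addition, CellTiter-Glo was added to 1 hr compound-treated HepG2 cells and luminescence read after 30 min at room temperature.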

[6] = qHTS assay to test for compound auto fluorescence at 590 nm (red) in HepG2 cells (AID 720674)
Method in brief: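 Fluorescence at 590 nm emission following 540 nm excitation was recorded from HepG2 wells one hour after compound transfer, with DMSO-only wells as vehicle and Rose Bengal sodium equivalency as the scale.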

[7] = qHTS assay to test for compound auto fluorescence at 535 nm (green) in HepG2 cells (AID 720675)
[8] = qHTS assay to test for compound auto fluorescence at 460 nm (blue) in HEK293 cells (AID 720678)
Method in brief: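 Blue read-out at excitation 405 nm and emission 460 nm follows overnight compound exposure of HEK293 cells at 37C in 5% CO2. Activity is given as auto fluorescence equivalency to triamterene.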

[9] = qHTS assay to test for compound auto fluorescence at 590 nm (red) in HEK293 cells (AID 720679)
Method in brief: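 Red channel, Ex/Em 540/590nm; signal expressed as equivalency to Rose Bengal sodium. HEK293, 2,000 cells/well, 10% dialyzed FBS; 23 nL compound pinned after 4-5 hr attachment; overnight 37C/5% CO2 before reading.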

[10] = qHTS assay to test for compound auto fluorescence at 535 nm (green) in HEK293 cells (AID 720680)
[11] = qHTS assay to test for compound auto fluorescence at 460 nm (blue) in HEK293 cell free culture (AID 720681)
Method in brief: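 Compounds were added to cell-free DMEM with 10% FBS and fluorescence read directly. The blue channel used 405 nm excitation and 460 nm emission, with triamterene as the reference fluorophore.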

[12] = qHTS assay to test for compound auto fluorescence at 535 nm (green) in HEK293 cell free culture (AID 720682)
Method in brief: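 Green-label autofluorescence (485 nm excitation, 535 nm emission) measured on compound added to cell-free culture medium (DMEM, 10% FBS). Output is expressed relative to fluorescein.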

[13] = qHTS assay to test for compound auto fluorescence at 590 nm (red) in HEK293 cell free culture (AID 720683)
Method in brief: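 Cell-free wells of DMEM with 10% FBS received compound, and intrinsic fluorescence was read at excitation/emission 540/590 nm. Values expressed as equivalence to Rose Bengal sodium.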

[14] = qHTS assay to test for compound auto fluorescence at 590 nm (red) in HepG2 cell free culture (AID 720684)
Method in brief: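 Rose Bengal sodium served as the reference for red signal. Test compounds were dispensed into serum-containing MEM (10% FBS) without cells, and plates were read at 540/590 nm.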

[15] = qHTS assay to test for compound auto fluorescence at 460 nm (blue) in HepG2 cell free culture (AID 720685)
Method in brief: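 Cell-free plates of MEM plus 10% FBS received 23 nL compound or DMSO vehicle; blue-channel (405/460 nm) intensity scored against triamterene as reference fluorophore.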

[16] = qHTS assay to test for compound auto fluorescence at 535 nm (green) in HepG2 cell free culture (AID 720686)
[17] = qHTS assay to test for compound auto fluorescence at 460 nm (blue) in HepG2 cells (AID 720687)
Method in brief: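 HepG2 cells in MEM with 10% FBS, attached overnight at 37 C, were exposed to compound or DMSO for 1 hr at 37 C, 5% CO2. Blue fluorescence was read at 405/460 nm, with triamterene as reference fluorophore.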

[18] = biological target: Glucocorticoid receptor (Homo sapiens) (UniProt P04150); experiment: qHTS assay to identify small molecule antagonists of the glucocorticoid receptor (GR) signaling pathway (AID 720692; active = well fitted inhibition curve with a large enough effect in the signal ratio in the repeat runs, not every such curve was filed as active; the % refers to the signal ratio)
Method in brief: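 GRE-bla HeLa line, dex-stimulated (5 nM final). Compound exposure 18 h, 37 C. Beta-lactamase FRET read after 2 h RT substrate.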

[19] = biological target: Glucocorticoid receptor (Homo sapiens) (UniProt P04150); experiment: qHTS assay to identify small molecule agonists of the glucocorticoid receptor (GR) signaling pathway (AID 720691; active = well fitted activation curve with a large enough effect in the signal ratio in the repeat runs, not every such curve was filed as active; the % refers to the signal ratio; note: potency is the fitted concentration of half-maximal effect)
Method in brief: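 A HeLa cervical cancer line expressing GR and a glucocorticoid response element-driven beta-lactamase gene is treated with compounds for 18 h; LiveBLAzer B/G FRET substrate is then applied and fluorescence read.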
% is set by controls: 0 for no effect and ±100 for the full control effect.

Chain of Glucocorticoid receptor (Homo sapiens) (P04150 whole entry, looked up): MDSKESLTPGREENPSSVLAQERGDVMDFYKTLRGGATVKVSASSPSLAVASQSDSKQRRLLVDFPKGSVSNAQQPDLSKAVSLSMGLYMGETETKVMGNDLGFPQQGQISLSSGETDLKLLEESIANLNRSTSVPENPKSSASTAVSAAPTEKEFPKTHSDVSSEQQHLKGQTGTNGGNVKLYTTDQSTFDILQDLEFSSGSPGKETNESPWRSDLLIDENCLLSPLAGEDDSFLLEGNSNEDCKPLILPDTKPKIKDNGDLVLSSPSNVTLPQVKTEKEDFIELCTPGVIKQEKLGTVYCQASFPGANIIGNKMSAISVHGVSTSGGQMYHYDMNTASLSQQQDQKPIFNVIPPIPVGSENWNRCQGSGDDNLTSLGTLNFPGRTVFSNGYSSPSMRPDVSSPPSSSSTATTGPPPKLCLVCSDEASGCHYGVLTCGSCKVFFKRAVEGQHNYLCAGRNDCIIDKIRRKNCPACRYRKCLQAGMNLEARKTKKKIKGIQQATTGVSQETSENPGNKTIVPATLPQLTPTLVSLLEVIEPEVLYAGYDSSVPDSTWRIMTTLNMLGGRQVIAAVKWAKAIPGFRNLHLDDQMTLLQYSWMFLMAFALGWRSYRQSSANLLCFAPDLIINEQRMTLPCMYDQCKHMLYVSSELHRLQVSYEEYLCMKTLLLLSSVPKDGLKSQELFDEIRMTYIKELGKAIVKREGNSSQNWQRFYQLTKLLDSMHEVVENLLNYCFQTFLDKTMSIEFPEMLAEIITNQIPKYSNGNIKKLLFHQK

CCCCCCCCCCCCCCN(C)C
inactive: Potency [1] | Potency [2] | Potency [3] | Potency [4] | outcome [5] | fluorescence, relative to Rose Bengal [6] 0.132% [at 18.6 µM] | fluorescence, % of fluorescein control [7] 0.0291% [at 18.6 µM] | fluorescence, % of triamterene [8] -0.142% [at 18.6 µM] | fluorescence, % of fluorescent control [9] 0.0361% [at 18.6 µM] | fluorescence, % of fluorescein [10] 0.0258% [at 18.6 µM] | fluorescence, % of fluorescent control [11] 0.0125% [at 18.6 µM] | activity change [12] -0.0109% [at 18.6 µM] | fluorescence, % of fluorescent control [13] -0.0109% [at 18.6 µM] | fluorescence, % of Rose Bengal [14] -0.054% [at 18.6 µM] | fluorescence, % of fluorescent control [15] -0.025% [at 18.6 µM] | fluorescence, % of fluorescein control [16] -0.0531% [at 18.6 µM] | fluorescence, % of fluorescent control [17] -0.0432% [at 18.6 µM] | Potency [18]

O=S(=O)(O)CO
inactive: Potency [1] | Potency [2] | Potency [3] | Potency [4] | outcome [5] | outcome [6] | outcome [7] | Potency [8] | outcome [10] | Potency [11] | outcome [12] | outcome [13] | outcome [14] | Potency [15] | Potency [17] | Potency [19] | Potency [18]

CCN(CC)C(=O)N1CCN(C)CC1
inactive: Potency [1] | Potency [2] | Potency [3] | Potency [4] | outcome [5] | fluorescence, relative to Rose Bengal [6] 0.12% [at 18.6 µM] | fluorescence, % of fluorescein control [7] -0.0715% [at 18.6 µM] | fluorescence, % of triamterene [8] -0.217% [at 18.6 µM] | fluorescence, % of fluorescent control [9] 0.0039% [at 18.6 µM] | fluorescence, % of fluorescein [10] -0.0466% [at 18.6 µM] | fluorescence, % of fluorescent control [11] 0.0671% [at 18.6 µM] | activity change [12] -0.0353% [at 18.6 µM] | fluorescence, % of fluorescent control [13] 0.461% [at 18.6 µM] | fluorescence, % of Rose Bengal [14] 0.0189% [at 18.6 µM] | fluorescence, % of fluorescent control [15] -0.0488% [at 18.6 µM] | fluorescence, % of fluorescein control [16] -0.0623% [at 18.6 µM] | fluorescence, % of fluorescent control [17] 0.0195% [at 18.6 µM]
active: Potency [19] 10.2 µM

CCSC(=O)N(CC)CC
inactive: Potency [1] | Potency [2] | Potency [3] | Potency [4] | outcome [5] | outcome [6] | outcome [7] | Potency [8] | outcome [9] | outcome [10] | Potency [11] | outcome [12] | outcome [13] | outcome [14] | Potency [15] | Potency [19] | Potency [18]

NC(=O)c1ccccc1[N+](=O)[O-]
inactive: Potency [1] | Potency [2] | Potency [3] | Potency [4] | outcome [5] | outcome [6] | outcome [7] | Potency [8] | outcome [9] | Potency [11] | outcome [12] | outcome [13] | outcome [14] | Potency [15] | outcome [16] | Potency [17]

O=S(=O)(Cl)c1c(Cl)cccc1Cl
inactive: Potency [1] | Potency [2] | Potency [3] | Potency [4] | outcome [5] | outcome [6] | outcome [7] | Potency [8] | outcome [9] | outcome [10] | Potency [11] | outcome [12] | outcome [13] | outcome [14] | Potency [15] | outcome [16] | Potency [17] | Potency [19] | Potency [18]

COC(=O)c1sccc1S(N)(=O)=O
inactive: Potency [1] | Potency [2] | Potency [3] | Potency [4] | outcome [5] | outcome [6] | outcome [7] | Potency [8] | outcome [9] | outcome [10] | Potency [11] | outcome [12] | outcome [13] | outcome [14] | Potency [15] | outcome [16] | Potency [17]

CC[C@H]1OC(=O)[C@H](C)[C@@H](O[C@H]2C[C@@](C)(OC)[C@@H](O)[C@H](C)O2)[C@H](C)[C@@H](O[C@@H]2O[C@H](C)C[C@H](N(C)C)[C@H]2O)[C@](C)(O)C[C@@H](C)C(=O)[C@H](C)[C@@H](O)[C@]1(C)O
inactive: Potency [1] | Potency [2] | Potency [3] | Potency [4] | outcome [5] | outcome [6] | outcome [7] | Potency [8] | outcome [9] | outcome [10] | Potency [11] | outcome [12] | outcome [13] | outcome [14] | Potency [15] | outcome [16]
